Measured values published in PubChem BioAssay (NCI).
Compounds without any hit were thinned out: in the full panel of roughly 83,000, 20% have a hit.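 Step 1: grow cells in 96-well plates. Step 2: add test compound at a single concentration. Step 3: incubate 48 h. Step 4: record percent growth.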 Unmarked numbers belong to inactive results. Active and inactive are the calls of the source.

Test system: UO-31 renal
Assay: NCI-60 one-dose screen, 48 h (100 = growth as untreated, 0 = no growth, -100 = all killed)
Conditions: 10 µM
Procedure: Growth inhibition of the UO-31 human tumor cell line is measured as a screen for anti-cancer activity. Cells are grown in 96 well plates and exposed to the test compound for 48 hours. Compounds are tested at a single concentration, which is 10^-5 M for most compounds. The reported endpoint is percent growth (GI% or GIPRCNT), where numbers from 0 - 100% represent growth inhibition, and numbers from -100% - 0 represent cell death. For example, a value of 40 represents 60% growth inhibition. A value of 0 means no net growth occurred over the course of the experiment. A value of -40 indicates 40% of cells at the beginning of the experiment died by the end of the experiment. A value of -100 means all cells are dead at the end of the experiment.
NCI-60 Human Tumor Cell Lines Screen was performed using the standard one-dose NCI protocol, which is described in more detail at https://dtp.cancer.gov/discovery_development/nci-60/default.htm.
Compounds with GIPRCNT values below 10 were considered active. Activity score was based on GIPRCNT using the following formula: […]
Score is 0 for GIPRCNT values of 100 or above, 50 for GIPRCNT values of 0, and 100 for GIPRCNT values of -100.

SMILES	growth
CCc1cc2n(n1)-c1ncc(C(=O)OC)cc1Oc1ccccc1-2	88.8%
O=[N+]([O-])c1ccc(-c2nc(-c3ccccc3)c(-c3ccccc3)n2-c2ccccc2)cc1	-6.05% (active)
CC1(C)Cc2c(cn(Cc3ccccc3)c2-c2ccccc2)-c2oncc21	89.7%
C=CCn1c(C)nc2cc(Nc3nc(Nc4ccc5nc(C)n(CC=C)c5c4)c4ccccc4n3)ccc21	-94.4% (active)
COc1ccc(-c2cc(/C=C3\C(=O)Nc4cc(Cl)ccc43)[nH]n2)cc1	27.2%
CCOC(=O)[C@@H](Cc1ccccc1)NC(=O)c1[nH]c2ccc(Cl)cc2c(=O)c1C	84.7%
C#CCNCCN1C(=O)c2ccc3c4c(ccc(c24)C1=O)C(=O)N(CCNCC#C)C3=O	29.5%
CCCCCCCCCCCCCCCC(=O)N1CCN(C)CC1	40.5%
COc1ccc(-c2[nH]ncc2-c2cc(OC)c(OC)c(OC)c2)cc1	11.6%
Cc1nc2sccn2c1-c1csc(Nc2cccc(Cl)c2C)n1	51.2%
O=C(COCc1c(-c2ccccc2)no[n+]1[O-])Nc1nc(-c2ccc(Cl)cc2)cs1	80.8%
N=C(N)c1ccc(-c2ccc(-c3cccs3)s2)nc1	2.6% (active)
Cc1ccc(-c2cc(-c3cccc(Nc4ccnc5cc(Cl)ccc45)c3)nc3nc(N)[nH]c(=O)c23)cc1	78.1%
Cc1ccc(S(=O)(=O)Nc2cccc3[nH]c(C(F)(F)F)nc23)cc1	45.1%
COc1cc(OC)cc(-c2ccc(-c3ccc(C(=N)N)cn3)o2)c1	-33.9% (active)
CC(=O)Oc1c(C)c(C)c2c(c1C)CCC(C)(CC(=O)OCCCCCCCCCCC[P+](c1ccccc1)(c1ccccc1)c1ccccc1)O2 (stereo not given)	-5.35% (active)
COC1OC2COC(c3ccccc3)OC2C(=O)C1NC(=O)c1ccccc1 (stereo not given)	72.5%
COc1cccc2c1C(=O)c1c(O)c3c(c(O)c1C2=O)C[C@@](O)(C(=O)COC(=O)c1ccccc1)C[C@@H]3OC1CC(N)C(O)C(C)O1 (stereo not given in full)	-93.1% (active)
O=C(c1ccc(Cl)cc1)c1no[n+]([O-])c1C(=O)c1ccc(Cl)cc1	-94.9% (active)
CC1=CC2OC34COC3CC(OC(=O)C(F)(F)F)C4(C)C2(C)CC1 (stereo not given)	99.5%

SMILES	growth
[O-]c1c[n+](-c2ccc(Cl)cc2)no1	84.8%
N#Cc1ccc(-n2cnc(NC(=O)[C@H]3CCN(C#N)C3)c2)cc1	18.6%
CC(C)/C(=N/O)c1ccccc1	93.8%
c1ccc(OCCC[P+](c2ccccc2)(c2ccccc2)c2ccccc2)cc1	63.8%
CCOc1ccc2c(c1)CC[C@@H]1[C@@H]2CC[C@]2(C)[C@@H](O)[C@@H](O)C[C@@H]12	89.3%
NS(=O)(=O)c1ccc(N2N=C(c3ccc(-c4ccccc4)cc3)CC2c2ccc(Cl)cc2)cc1 (stereo not given)	72.1%
CCOC(=O)c1sc(NC(=O)c2cc(OC)c(OC)c(OC)c2)nc1C	75.7%
CC(C)c1ncc(CO)n1Cc1c(Cl)cccc1Cl	90.1%
COc1cc(N=C2C(=O)N(Cc3ccccc3)c3ccccc32)cc(OC)c1OC	77.3%
COc1cc(-c2cc(-c3ccc(C)cc3)nc3nc(N)[nH]c(=O)c23)ccc1Oc1ccnc2cc(Cl)ccc12	56.3%
Cc1cc(C)c2nc(C)c(C)[n+]([O-])c2c1	88.3%
COc1ccc(-c2n/c(=C\c3c(O)[nH]c4ccccc34)cc3c2=Nc2ccccc2-3)cc1	58.3%
CC(C)OP(=O)(O)c1ncc(-c2ccc(C(F)(F)F)cc2)c(NC2CCCCCC2)n1	60.2%
Cc1noc(C)c1-c1ccc2nc(NC(=O)[C@H]3CCN(C#N)C3)cn2c1	66.9%
S=c1c2ncccc2c(-c2ccccn2)nn1Cc1ccccn1	82.2%
O=C1/C(=C/c2cccs2)CCC/C1=C\c1cccs1	75.9%
CCN(CC)c1ccc(/C=C/C2=[N+](C)c3ccccc3C2(C)C)c(C)c1	8.27% (active)
O=NN(CC(=O)N/N=C/C=C\c1ccccc1)CC(=O)N/N=C/C=C/c1ccccc1	91.9%
COc1ccc2nc(NC(=O)Nc3c(F)cccc3F)sc2c1	102%
CS(=O)(=O)Nc1ccc(OCc2nnc(-c3ccc(Cl)cc3)o2)c(F)c1	74.1%
